PubChem BioAssay (NCI)
The panel holds about 79,000 compounds, 15% with a hit somewhere; the sample as a whole holds those more often. The source made the active and inactive calls. Cut-off read from the data, not from the text of the source: active = growth inhibition above about 70%; inactive = the rest.

Columns and labels:
[1] = NCI Yeast Anticancer Drug Screen. Data for the rad52 strain (AID 147);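 note: 0% = growth of vehicle-treated control cultures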; settings: S. cerevisiae rad52 mutant growth inhibition, hits give high values
How it was run: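 Compounds are applied to a genetically defined yeast strain lacking normal DNA damage repair, and inhibition of growth is expressed relative to cultures given vehicle only.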

[2] = NCI Yeast Anticancer Drug Screen. Data for the wt1 strain (AID 149);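 note: 0% = growth of vehicle-treated wt1 cultures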; settings: S. cerevisiae wt1 strain (SPY 50644) growth inhibition, hits give high values
How it was run: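 Compounds are added to wt1 yeast cultures. Growth is then measured. Inhibition is expressed relative to vehicle-treated controls.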

[3] = NCI Yeast Anticancer Drug Screen. Data for the rad50EPP+ strain (AID 151);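 note: 0% = growth of vehicle-treated control cultures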; settings: S. cerevisiae rad50 mutant strain, hits give high values
How it was run: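 Compounds were applied to the rad50EPP+ yeast strain, which bears a defined DNA repair alteration, and growth inhibition was determined relative to vehicle-treated cultures.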

[4] = NCI Yeast Anticancer Drug Screen. Data for the mgt1 strain (AID 153); settings: S. cerevisiae mgt1 mutant growth inhibition, hits give high values
How it was run: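 Strain: mgt1 yeast, one of a set carrying defined DNA damage repair or cell cycle control alterations. Compound-treated growth compared with vehicle.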

[5] = NCI Yeast Anticancer Drug Screen. Data for the rad50 strain (AID 155);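 note: 0% = growth of vehicle-only cultures of the same strain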; settings: S. cerevisiae rad50 strain growth inhibition, hits give high values
How it was run: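 Inhibition values express reduced yeast growth in compound-treated cultures relative to vehicle-treated controls.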

[6] = NCI Yeast Anticancer Drug Screen. Data for the mec2-1 strain (AID 157); settings: S. cerevisiae mec2-1 strain, hits give high values
How it was run: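 Strain: mec2-1 (DNA repair/cell cycle alteration). Compound exposure, then growth measured; inhibition expressed relative to vehicle.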

[7] = NCI Yeast Anticancer Drug Screen. Data for the rad14 strain (AID 159);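 note: 0% = growth of vehicle-treated control cultures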; settings: S. cerevisiae rad14 strain growth inhibition, hits give high values
How it was run: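 A mutant yeast strain defective in DNA damage repair is treated with compound; inhibition of its growth is scored against untreated, vehicle-exposed cultures.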

[8] = NCI Yeast Anticancer Drug Screen. Data for the sgs1 mgt1 strain (AID 161);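 note: 0% = growth of cultures given vehicle only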; settings: S. cerevisiae sgs1 mgt1 strain, hits give high values
How it was run: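 Genetically altered yeast, compound exposure, growth inhibition relative to vehicle.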

[9] = NCI Yeast Anticancer Drug Screen. Data for the cln2 rad14 strain (AID 165);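 note: 0% = growth equal to vehicle treated cultures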; settings: S. cerevisiae cln2 rad14 strain, hits give high values
How it was run: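 Compounds are applied to the cln2 rad14 yeast strain, and growth is then compared with that of vehicle-treated cultures to give inhibition.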

[10] = NCI Yeast Anticancer Drug Screen. Data for the bub3 strain (AID 167); settings: S. cerevisiae bub3 mutant strain, hits give high values
How it was run: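 Steps: expose the mutant yeast strain to compound; grow alongside vehicle-treated cultures; measure growth; express inhibition against the vehicle cultures.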

[11] = NCI Yeast Anticancer Drug Screen. Data for the wt2 strain (AID 169);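 note: 0% = growth of vehicle-treated yeast cultures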; settings: S. cerevisiae wt2 strain growth inhibition, hits give high values
How it was run: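 This strain belongs to a panel of yeast strains with defined genetic alterations in DNA damage repair or cell cycle control. Compounds are applied, and growth inhibition is measured against vehicle-treated cultures.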

[12] = NCI Yeast Anticancer Drug Screen. Data for the mlh1 strain (AID 171);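 note: 0% = growth of vehicle-treated control cultures of the same strain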; settings: S. cerevisiae mlh1 strain growth inhibition, hits give high values
How it was run: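 Growth of the mutant yeast strain after compound exposure, expressed as inhibition relative to vehicle-only controls.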

[13] = NCI Yeast Anticancer Drug Screen. Data for the sgs1 strain (AID 173);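 note: 0% = growth of vehicle-only control cultures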; settings: S. cerevisiae sgs1 mutant, hits give high values
How it was run: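 Growth of a yeast strain bearing a defined genetic alteration is measured after compound treatment. Inhibition is expressed relative to vehicle-only controls.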

[14] = NCI Yeast Anticancer Drug Screen. Data for the mlh1 rad18 strain (AID 175); settings: S. cerevisiae mlh1 rad18 strain growth inhibition, hits give high values
How it was run: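 Read-out is yeast growth inhibition, calculated against vehicle-only controls. The compound was applied to a strain engineered with DNA damage repair alterations.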

[15] = NCI Yeast Anticancer Drug Screen. Data for the rad18 strain (AID 177); settings: S. cerevisiae rad18 mutant growth inhibition, hits give high values
How it was run: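 Growth of the mutant yeast strain after compound exposure, normalised to vehicle-only cultures.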

[16] = at 5.0 µM (retest, dose inferred, filed as 0.5)
[17] = at 50.0 µM (retest, dose inferred, filed as 5.0)

Measured: growth inhibition

CCCCCCC1OCC(O)C(OCCCC)O1 (stereo unspecified)
inactive: [1]; at 1.2 µM -3% | [1]; at 3.7 µM -4% | [1]; at 11.0 µM -2% | [1]; at 33.0 µM -4% | [1]; at 100.0 µM -4% | [2]; at 1.2 µM -4% | [2]; at 3.7 µM -3% | [2]; at 11.0 µM -5% | [2]; at 33.0 µM -8% | [2]; at 100.0 µM -10% | [3]; at 1.2 µM -8% | [3]; at 3.7 µM -4% | [3]; at 11.0 µM 2% | [3]; at 33.0 µM 3% | [3]; at 100.0 µM 50% | [4]; at 1.2 µM -6% | [4]; at 3.7 µM -4% | [4]; at 11.0 µM -4% | [4]; at 33.0 µM -6% | [4]; at 100.0 µM -3% | [5]; at 1.2 µM -5% | [5]; at 3.7 µM -11% | [5]; [16] -15% | [5]; at 11.0 µM -4% | [5]; at 33.0 µM -3% | [5]; [17] 3% | [5]; at 50.0 µM -0.55% | [5]; at 100.0 µM 1% | [6]; at 1.2 µM -2% | [6]; at 3.7 µM -3% | [6]; [16] -11% | [6]; at 11.0 µM -2% | [6]; at 33.0 µM -5% | [6]; [17] -35% | [6]; at 50.0 µM -13.7% | [6]; at 100.0 µM -4% | [7]; at 1.2 µM -5% | [7]; at 3.7 µM -4% | [7]; at 11.0 µM -4% | [7]; at 33.0 µM -3% | [7]; at 100.0 µM 0% | [8]; [16] -4% | [8]; [17] 16% | [8]; at 50.0 µM 11.2% | [9]; [16] -10% | [9]; [17] 60% | [9]; at 50.0 µM 0.05% | [10]; at 1.2 µM -5% | [10]; at 3.7 µM -6% | [10]; [16] -6% | [10]; at 11.0 µM -8% | [10]; at 33.0 µM -10% | [10]; [17] 15% | [10]; at 50.0 µM -8.05% | [10]; at 100.0 µM -12% | [11]; at 1.2 µM -4% | [11]; at 3.7 µM -5% | [11]; at 11.0 µM -6% | [11]; at 33.0 µM -7% | [11]; at 100.0 µM -7% | [12]; at 1.2 µM 0% | [12]; at 3.7 µM -1% | [12]; at 11.0 µM 0% | [12]; at 33.0 µM 1% | [12]; at 100.0 µM 6% | [13]; at 1.2 µM -4% | [13]; at 3.7 µM -1% | [13]; at 11.0 µM 0% | [13]; at 33.0 µM 0% | [13]; at 100.0 µM 4% | [14]; [16] 2% | [14]; [17] -4% | [14]; at 50.0 µM -15.8% | [15]; at 1.2 µM -3% | [15]; at 3.7 µM 1% | [15]; at 11.0 µM -1% | [15]; at 33.0 µM -2% | [15]; at 100.0 µM 1%

COc1cc([C@@H]2c3cc4c(cc3[C@@H](NC(=O)NO)[C@H]3COC(=O)[C@H]23)OCO4)cc(OC)c1O
inactive: [1]; at 1.2 µM -2% | [1]; at 3.7 µM 2% | [1]; at 11.0 µM 10% | [1]; at 33.0 µM 48% | [2]; at 1.2 µM -3% | [2]; at 3.7 µM -2% | [2]; at 11.0 µM 1% | [2]; at 33.0 µM -1% | [2]; at 100.0 µM 4% | [3]; at 1.2 µM -2% | [3]; at 3.7 µM 0% | [3]; at 11.0 µM 2% | [3]; at 33.0 µM 2% | [3]; at 100.0 µM 9% | [4]; at 1.2 µM -5% | [4]; at 3.7 µM -3% | [4]; at 11.0 µM -2% | [4]; at 33.0 µM 14% | [4]; at 100.0 µM 4% | [5]; at 1.2 µM 0% | [5]; at 3.7 µM 1% | [5]; [16] 13% | [5]; at 11.0 µM 10% | [5]; at 33.0 µM 47% | [6]; at 1.2 µM -1% | [6]; at 3.7 µM 1% | [6]; [16] 7% | [6]; at 11.0 µM 0% | [6]; at 33.0 µM 1% | [6]; [17] -13% | [6]; at 50.0 µM -12.1% | [6]; at 100.0 µM 17% | [7]; at 1.2 µM -4% | [7]; at 3.7 µM -4% | [7]; at 11.0 µM -6% | [7]; at 33.0 µM -2% | [7]; at 100.0 µM 8% | [8]; [16] -2% | [8]; [17] 2% | [8]; at 50.0 µM -3.9% | [9]; [16] 6% | [9]; [17] 9% | [9]; at 50.0 µM 1.4% | [10]; at 1.2 µM -3% | [10]; at 3.7 µM -3% | [10]; [16] 3% | [10]; at 11.0 µM -2% | [10]; at 33.0 µM -4% | [10]; [17] -13% | [10]; at 50.0 µM -5.95% | [10]; at 100.0 µM -3% | [11]; at 1.2 µM 0% | [11]; at 3.7 µM 0% | [11]; at 11.0 µM 3% | [11]; at 33.0 µM 2% | [11]; at 100.0 µM 5% | [12]; at 1.2 µM 0% | [12]; at 3.7 µM -2% | [12]; at 11.0 µM 1% | [12]; at 33.0 µM 2% | [12]; at 100.0 µM 7% | [13]; at 1.2 µM -1% | [13]; at 3.7 µM 1% | [13]; at 11.0 µM 3% | [13]; at 33.0 µM 3% | [13]; at 100.0 µM 12% | [14]; [16] 5% | [14]; [17] -14% | [14]; at 50.0 µM 12.7% | [15]; at 1.2 µM -2% | [15]; at 3.7 µM -1% | [15]; at 11.0 µM 17% | [15]; at 33.0 µM -1% | [15]; at 100.0 µM 8%
active: [1]; at 100.0 µM 88% | [5]; [17] 79% | [5]; at 50.0 µM 71.5% | [5]; at 100.0 µM 86%
